A short description of assay [1]: Nuclear factor erythroid 2-related factor 2/antioxidant responsive element (Nrf2/ARE) small molecule agonists: qHTS cell viability counter screen in human keratinocytes (AID 1919968; active means well fitted curve in the direction sought with a large enough effect in the repeat runs; an effect the other way counts as inactive or inconclusive; further: nearly all actives have a fitted effect of over 55% in size). The method in brief:
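Viability counter-screen: KeratinoSens reporter cells, DMSO-delivered compounds, 23 h at 37 C, CellTiter-Fluor fluorescence.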
In general terms: Quantitative high-throughput screening tests each substance at several concentrations.

The nature of assay [2]: Nuclear factor erythroid 2-related factor 2/antioxidant responsive element (Nrf2/ARE) small molecule agonists: luciferase reporter gene qHTS assay in human keratinocytes (AID 1919969; further: nearly all actives have a fitted effect of over 35% in size; further: potency means the concentration at half of the fitted maximal effect). (A reporter such as luciferase makes a cellular process visible.)
Assay [3] has as its target Gonadotropin-releasing hormone receptor (Homo sapiens) (UniProt P30968). The assay can be described thus: Human gonadotropin-releasing hormone receptor (GnRHR) small molecule agonists, calcium flux assay in GnRHR-HEK293 cells (AID 1920063). Further: nearly all actives have a fitted effect of over 35% in size. The method in brief:
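Tox21-format agonist screen using human GnRHR-expressing HEK293 cells and a fluorescent calcium dye; kinetic 3-min fluorescence reading after compound addition, 15-point concentration series run in triplicate.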
In general terms: Calcium assays in cells follow changes in intracellular calcium, usually with a dye or a luminescent sensor.

For assay [4], the target named is KiSS-1 receptor (Homo sapiens) (UniProt Q969F8). The assay can be described thus: Human kisspeptin (KISS1R) small molecule agonists, calcium flux assay in KISS1R-HEK293 cells (AID 1920064; active means well fitted curve in the direction sought with a large enough effect in the repeat runs; an effect the other way counts as inactive or inconclusive). The essentials: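 Intracellular calcium mobilization in KISS1R-HEK293 cells was recorded by fluorescence (Ex/Em 480/540) for 3 min following compound addition to cells pre-loaded 1 h with calcium dye.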
KiSS-1 receptor (Homo sapiens), sequence (Q969F8 whole entry, looked up): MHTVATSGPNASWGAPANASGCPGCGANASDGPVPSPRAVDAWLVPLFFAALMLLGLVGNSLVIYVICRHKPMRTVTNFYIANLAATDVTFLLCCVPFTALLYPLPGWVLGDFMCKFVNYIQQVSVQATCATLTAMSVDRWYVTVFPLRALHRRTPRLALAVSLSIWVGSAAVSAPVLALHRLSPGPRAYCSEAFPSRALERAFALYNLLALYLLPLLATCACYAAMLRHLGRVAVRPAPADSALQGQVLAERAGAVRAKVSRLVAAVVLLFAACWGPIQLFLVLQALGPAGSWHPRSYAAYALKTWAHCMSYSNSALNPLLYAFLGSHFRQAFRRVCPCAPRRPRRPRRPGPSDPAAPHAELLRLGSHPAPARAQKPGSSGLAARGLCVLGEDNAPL

The nature of assay [5]: G protein-coupled receptor (GPCR) small molecule agonists, calcium flux assay: HEK293 wild type cell line counter screen (AID 1920065). The method in brief:
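In this agonist-mode screen, ATP is the positive control and DMSO the vehicle. Cells grow 18 h before a 1 h dye incubation at 37 C; signal is taken at Ex/Em 480/540 over 3 min.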

A short description of assay [6]: p53 small molecule agonists, cell-based qHTS assay with human liver microsomes (AID 1963577).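 Further: p53 response element beta-lactamase reporter cells with liver microsomes plus NADPH.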 The method in brief:
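Reporter activation was measured by LiveBLAzer fluorescence intensity in p53RE-bla cells, which had been exposed to compounds for 16 h at 37 C alongside 0.5 mg/mL human liver microsomes and 0.5 mg/mL NADPH (final concentrations).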

Assay [7] can be described thus: p53 small molecule agonists, cell-based qHTS assay with rat liver microsomes (AID 1963578). The essentials: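 Compound in DMSO added to p53RE-bla cells 5 h post-plating; rat microsomes/NADPH 0.5 mg/mL final; 16 h, 37 C; LiveBLAzer 2 h RT.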
The nature of assay [8]: p53 small molecule agonists, cell-based qHTS assay with human liver microsomes: qHTS cell viability counter screen (AID 1963579). Further: nearly all actives have a fitted effect of over 45% in size. The method in brief:
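HLM-supplemented (0.5 mg/mL final) and NADPH-supplemented (0.5 mg/mL final) p53RE-bla cultures, 4,000 cells per well, were dosed with compounds in DMSO for 16 h at 37 C; luminescent ATP detection (CellTiter-Glo, 30 min, room temperature) quantified surviving cells.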

A short description of assay [9]: p53 small molecule agonists, cell-based qHTS assay with rat liver microsomes: qHTS cell viability counter screen (AID 1963580). Further: nearly all actives have a fitted effect of over 45% in size. The method in brief:
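p53RE-bla HCT-116 cells (4,000/well) rested 5 h at 37 C, then given Tox21 compounds in DMSO with rat liver microsomes (0.5 mg/mL final) plus NADPH (0.5 mg/mL final) for 16 h at 37 C. Viability read by CellTiter-Glo luminescence after 30 min at room temperature.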

A short description of assay [10]: p53 small molecule agonists, cell-based qHTS assay: qHTS cell viability counter screen (AID 1963581). Further: nearly all actives have a fitted effect of over 45% in size. Further: potency means the concentration at half of the fitted maximal effect. The method in brief:
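Compounds are pinned onto HCT-116 p53RE-bla cells and left 16 h at 37 C. Following the reporter FRET read, ATP is quantified by CellTiter-Glo luminescence after 30 min at room temperature.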

Assay [11] in a line: p53 small molecule agonists, cell-based qHTS assay (AID 1963582; active means well fitted activation curve with a large enough effect in the signal ratio in the repeat runs, not every such curve was filed as active; the % refers to the signal ratio; further: potency means the concentration at half of the fitted maximal effect). The method in brief:
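Agonist activity was scored from beta-lactamase FRET fluorescence in p53RE-bla cells treated 16 h at 37 C with compounds in DMSO, substrate incubation being 2 h at room temperature.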

Assay [12] addresses 5-hydroxytryptamine receptor 2A (Homo sapiens) (UniProt P28223). Kind of assay: 5-hydroxytryptamine receptor 2A (HTR2A) small molecule antagonists, cell-based qHTS assay (AID 1963586). Further: nearly all actives have a fitted effect of over 45% in size. The essentials: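 Antagonist-mode intracellular calcium assay: DOI (4 nM) added after 5 min compound pre-incubation at room temperature to dye-loaded HTR2A-CHO cells. Fluorescence followed for 3 min, sampled every second.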

For assay [13] the target is unchanged. Kind of assay: 5-hydroxytryptamine receptor 2A (HTR2A) small molecule agonists, cell-based qHTS assay (AID 1963587). Further: nearly all actives have a fitted effect of over 30% in size. The method in brief:
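HTR2A-CHO cells, plated 18 h at 37 C/5% CO2, dye-loaded 1 h at 37 C; compounds in DMSO added by pin tool (agonist mode). Intracellular calcium flux read as kinetic fluorescence on FDSS over 2 min at 1 s intervals.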

For assay [14], the target named is Muscarinic acetylcholine receptor M1 (Homo sapiens) (UniProt P11229). Kind of assay: Cholinergic receptor muscarinic 1 (CHRM1) small molecule antagonists, cell-based qHTS assay (AID 1963588). Further: nearly all actives have a fitted effect of over 40% in size. The method in brief: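 CHRM1-CHO calcium-flux assay, antagonist mode. Cells were seeded 18 h, dye-loaded 1 h at 37 C and given compound for 5 min at RT, then acetylcholine was added at 50nM. FDSS fluorescence was read 3 min; 15 concentrations, three runs.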
Muscarinic acetylcholine receptor M1 (Homo sapiens), sequence (P11229 whole entry, looked up): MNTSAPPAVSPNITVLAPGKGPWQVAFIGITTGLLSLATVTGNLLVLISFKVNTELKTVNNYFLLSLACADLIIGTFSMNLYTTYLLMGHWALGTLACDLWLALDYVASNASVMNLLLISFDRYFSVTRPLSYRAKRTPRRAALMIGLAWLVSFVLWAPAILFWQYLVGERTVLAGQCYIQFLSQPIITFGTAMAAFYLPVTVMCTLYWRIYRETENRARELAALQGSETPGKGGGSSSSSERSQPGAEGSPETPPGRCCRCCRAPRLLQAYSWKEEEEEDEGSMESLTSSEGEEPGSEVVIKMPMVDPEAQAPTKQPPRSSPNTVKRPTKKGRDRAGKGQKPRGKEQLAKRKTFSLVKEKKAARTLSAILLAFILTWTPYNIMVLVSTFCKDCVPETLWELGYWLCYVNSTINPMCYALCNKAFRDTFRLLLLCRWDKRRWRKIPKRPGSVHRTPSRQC

Assay [15] shares this target. The assay can be described thus: Cholinergic receptor muscarinic 1 (CHRM1) small molecule agonists, cell-based qHTS assay (AID 1963589). Further: nearly all actives have a fitted effect of over 35% in size. The method in brief:
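Stable CHRM1-CHO cells (human receptor) were incubated 18 h, dye-loaded for 1 h at 37 C and exposed to test compounds for agonist activity, with calcium-dependent fluorescence followed kinetically.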

Assay [16] has as its target D(2) dopamine receptor (Homo sapiens) (UniProt P14416). The assay can be described thus: Dopamine D2 receptor (DRD2) small molecule agonists, cell-based qHTS assay (AID 1963594). Further: nearly all actives have a fitted effect of over 35% in size. The method in brief: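 HEK293 cells stably expressing DRD2 were cultured 24 h at 37 C, then given Ro20-1724 (0.1 mM final) and compounds for 10 min at room temperature. NKH477 (200nM) was then added for 30 min. cAMP was read by HTRF.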

Assay [17] in a line: cAMP Responsive Elements (CRE) small molecule agonists, cell-based qHTS assay (AID 1963590). The essentials:
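FRET-based beta-lactamase readout (LiveBLAzer B/G, 2 h RT) quantified CRE activation in HEK 293T CRE-bla cells after 3 h treatment with DMSO-dissolved compounds.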

Assay [18] deals with Beta-2 adrenergic receptor (Homo sapiens) (UniProt P07550). Kind of assay: Adrenergic beta2 receptor (ADRB2) small molecule antagonists, cell-based qHTS assay (AID 1963592). Further: series mostly up to about 92 µM; nearly all actives have a fitted effect of over 50% in size. The essentials: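 Cells (CHO, stable ADRB2 overexpression) incubated 18-20hr at 37C; compounds added from DMSO; agonist mix (1nM isoproterenol, 100uM IBMX, 25uM Ro-20-1724) added; 0.5hr RT; d2-cAMP and anti-cAMP-cryptate added; 1hr RT; 665/615 nm read.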
Beta-2 adrenergic receptor (Homo sapiens), sequence (P07550 whole entry, looked up): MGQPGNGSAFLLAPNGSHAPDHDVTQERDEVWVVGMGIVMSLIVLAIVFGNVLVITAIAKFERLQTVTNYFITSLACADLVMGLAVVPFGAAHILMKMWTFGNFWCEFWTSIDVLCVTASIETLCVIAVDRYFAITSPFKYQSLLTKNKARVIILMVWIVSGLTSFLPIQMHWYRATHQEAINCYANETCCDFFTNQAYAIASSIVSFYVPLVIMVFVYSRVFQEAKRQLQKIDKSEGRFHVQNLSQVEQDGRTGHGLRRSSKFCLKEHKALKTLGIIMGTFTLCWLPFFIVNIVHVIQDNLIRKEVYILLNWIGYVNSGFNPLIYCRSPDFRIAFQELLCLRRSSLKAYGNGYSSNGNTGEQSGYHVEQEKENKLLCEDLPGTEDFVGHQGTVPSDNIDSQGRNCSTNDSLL

Assay [19] concerns the target D(2) dopamine receptor (Homo sapiens) (UniProt P14416). The assay can be described thus: Dopamine D2 receptor (DRD2) small molecule antagonists, cell-based qHTS assay (AID 1963595; active means well fitted inhibition curve with a large enough effect in the signal ratio in the repeat runs, with a control signal flat; the % refers to the signal ratio). The essentials: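 Human DRD2 antagonist qHTS measuring cAMP by HTRF. The cells are exposed to compound for 10 min, then to NKH477 (200 nM) and quinpirole (12 nM) for 30 min at RT, with Ro20-1724 (0.1 mM) present throughout.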

Assay [20] is described as follows: cAMP Responsive Elements (CRE) small molecule antagonists, cell-based qHTS assay (AID 1963591; active means well fitted inhibition curve with a large enough effect in the signal ratio in the repeat runs, not every such curve was filed as active; the % refers to the signal ratio). The essentials:
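qHTS in CRE-bla HEK 293T cells: compound in DMSO, then 0.25 uM NKH477 (final), 3 h at 37 °C/5% CO2; beta-lactamase FRET read-out after 2 h substrate incubation.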

A number with no mark means an inactive call. Results filed as inconclusive are left out. Calls of active or inactive are those of the source. Unless noted, the call rests on the fitted dose curve.

5-hydroxytryptamine receptor 2A (Homo sapiens), sequence (P28223 whole entry, looked up): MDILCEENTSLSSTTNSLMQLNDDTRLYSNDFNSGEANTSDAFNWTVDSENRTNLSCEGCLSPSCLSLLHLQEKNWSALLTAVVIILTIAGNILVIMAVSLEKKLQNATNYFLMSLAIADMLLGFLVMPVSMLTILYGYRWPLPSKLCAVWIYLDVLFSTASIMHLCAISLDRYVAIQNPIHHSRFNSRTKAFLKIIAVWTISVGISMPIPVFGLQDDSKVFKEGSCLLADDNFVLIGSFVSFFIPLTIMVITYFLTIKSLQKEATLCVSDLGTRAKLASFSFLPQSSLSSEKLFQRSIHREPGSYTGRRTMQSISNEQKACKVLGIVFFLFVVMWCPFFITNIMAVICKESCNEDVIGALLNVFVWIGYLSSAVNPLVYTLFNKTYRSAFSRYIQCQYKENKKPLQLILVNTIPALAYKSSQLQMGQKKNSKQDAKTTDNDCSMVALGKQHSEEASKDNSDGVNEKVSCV
Gonadotropin-releasing hormone receptor (Homo sapiens), sequence (P30968 whole entry, looked up): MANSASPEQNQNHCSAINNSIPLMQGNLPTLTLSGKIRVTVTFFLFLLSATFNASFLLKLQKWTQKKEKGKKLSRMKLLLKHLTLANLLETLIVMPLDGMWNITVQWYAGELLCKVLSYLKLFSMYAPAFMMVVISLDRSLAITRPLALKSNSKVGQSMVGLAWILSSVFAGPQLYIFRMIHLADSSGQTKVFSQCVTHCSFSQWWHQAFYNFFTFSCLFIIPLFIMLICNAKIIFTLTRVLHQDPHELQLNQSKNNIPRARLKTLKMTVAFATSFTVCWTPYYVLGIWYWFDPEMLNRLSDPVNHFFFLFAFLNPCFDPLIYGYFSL
D(2) dopamine receptor (Homo sapiens), sequence (P14416 whole entry, looked up): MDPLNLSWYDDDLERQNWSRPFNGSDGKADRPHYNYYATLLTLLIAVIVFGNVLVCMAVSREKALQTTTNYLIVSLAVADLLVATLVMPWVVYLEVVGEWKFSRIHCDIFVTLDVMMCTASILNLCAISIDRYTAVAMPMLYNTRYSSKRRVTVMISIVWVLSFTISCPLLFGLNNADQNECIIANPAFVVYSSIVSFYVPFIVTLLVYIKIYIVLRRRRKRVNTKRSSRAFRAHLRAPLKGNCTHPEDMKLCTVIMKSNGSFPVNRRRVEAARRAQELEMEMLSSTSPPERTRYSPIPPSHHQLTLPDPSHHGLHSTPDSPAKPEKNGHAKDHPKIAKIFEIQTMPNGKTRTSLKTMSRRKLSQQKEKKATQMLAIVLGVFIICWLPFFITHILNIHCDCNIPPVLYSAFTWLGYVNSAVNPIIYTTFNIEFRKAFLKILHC

Turning to `CC(C)=CCC1=C(O)c2ccccc2C(=O)C1=O`, the Potency result in assay [1], in [3], in assay [6], in assay [7], in assay [8] and in assay [9] was “inactive” in each case. Besides, the Potency entry in assay [12], in assay [13], in [14], in assay [15] and in assay [16] was “inactive” in each case. The Potency in [2] was 60.8 µM (active); in [10], 3.61 µM (active); in assay [11] it was 4.06 µM (active). Besides, the outcome in assay [4] and in [5] was inactive.

Turning to `O=C(O)C(=O)Cc1c[nH]c2ccccc12`, the Potency entry in [1], in assay [3], in assay [6], in assay [7], in assay [8] and in assay [9] was “inactive” in each case. Also, the Potency entry in assay [10], in assay [11], in [12], in assay [13], in assay [14] and in assay [17] was “inactive” each time. Also, the Potency result in assay [18], in assay [16] and in assay [19] was “inactive” each time. Besides, in [2], the Potency was 54.5 µM (active). Moreover, the outcome in assay [4] and in assay [5] was inactive.

Regarding `Cc1c(F)cc2c(=O)c(C(=O)O)cn3c2c1CCC3C` (stereo not given), the Potency result in assay [1], in assay [2], in assay [3], in assay [6], in [7] and in assay [8] was “inactive” each time. The Potency result in assay [9], in [10], in assay [11], in assay [12], in assay [13] and in assay [14] was “inactive” throughout. The Potency result in assay [15], in [18], in [16] and in assay [19] was “inactive” in each case. Besides, the outcome in assay [4] and in assay [5] was inactive.

As for `O=C(O)c1c(O)c(-c2ccccc2)nc2ccccc12`, the Potency entry in assay [1], in assay [2], in assay [3], in assay [6], in assay [7] and in assay [8] was “inactive” in each case. For the same molecule, the Potency entry in [9], in [10], in assay [12], in [13], in [14] and in [17] was “inactive” each time. Moreover, the Potency result in [20], in assay [18], in assay [16] and in assay [19] was “inactive” each time. In addition, the outcome in assay [4] and in assay [5] was inactive. The Potency in [11] was 19.9 µM (active).

On to `O=C(O)c1cc(Cl)cc(Cl)c1`, for which the Potency result in assay [1], in assay [2], in assay [3], in assay [6], in assay [7] and in assay [8] was “inactive” each time. The Potency entry in assay [9], in assay [10], in [11], in [12], in assay [13] and in assay [14] was “inactive” throughout. Further, the Potency entry in assay [15], in assay [18], in assay [16] and in assay [19] was “inactive” in each case. Besides, the outcome in assay [4] and in assay [5] was inactive.

As to `OC1OCCOC1O` (stereo not given), the Potency entry in [1], in assay [2], in assay [3], in assay [6], in assay [7] and in [8] was “inactive” in each case. The Potency entry in [9], in assay [10], in assay [11], in [12], in [13] and in [14] was “inactive” throughout. Besides, the Potency result in assay [17], in assay [20], in [18], in assay [16] and in assay [19] was “inactive” each time. The result in assay [4] and in [5] was inactive.

Regarding `CC1CCc2c(N3CCC(O)CC3)c(F)cc3c(=O)c(C(=O)O)cn1c23` (stereo not given), the Potency entry in assay [1], in [2], in assay [3], in [6], in [7] and in assay [8] was “inactive” throughout. The Potency result in assay [9], in assay [10], in assay [11], in [12], in assay [13] and in assay [14] was “inactive” in each case. In addition, the Potency result in [15], in [18] and in assay [16] was “inactive” in each case. The result in assay [4] and in [5] was inactive.
